The results in this text go back to the supplement of paper PMC10646978.

Common to all, as to settings: modulator concentration 10 µM
For assay [1], the system named is RAW-Dual (murine macrophage reporter line). Kind of assay: NF-kB reporter (SEAP) activity fold change vs agonist alone; higher = enhanced NF-kB activity. The method, boiled down:
(§1)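 Overnight stimulation with a PRR agonist followed pre-incubation for 1 hour at 37 °C with compound at 10 μM final. This was done in RAW-Dual murine macrophage reporter cells seeded at 50 000 per well in 384-well plates. NF-κB (SEAP, QUANTI-Blue absorbance at 620 nm) and IRF (Lucia luciferase, QUANTI-Luc luminescence) were read from the supernatant. Each reporter's fold change relative to the mean agonist-only control on the same plate was averaged over replicate plates.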

Assay [2] shares this test system. Briefly: IRF reporter (Lucia luciferase) activity fold change vs agonist alone; higher = enhanced IRF activity. In short, it runs like this:
as §1

The test system is the same in assay [3]. Briefly: viability score (confluency relative to resting cells, overnight) (fraction); higher = more viable, active = viable (0.7 or more). In short, it runs like this: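 Confluency was the readout: RAW-Dual macrophages were imaged with IncuCyte after an overnight exposure to compound at 10 μM final. IncuCyte software produced two masks over all imaged wells. The viability score expresses confluency against resting cells, and both masks had to exceed 70% of resting cells for a compound to meet the cutoff.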

The mark [4] stands for this setting: agonist: CpG ODN 1826 0.5 ug/mL.

Molecules are shown by their SMILES. ± gives the standard deviation.

Regarding `CC(=NN1CCN(Cc2cccc3ccccc23)CC1)c1ccc(O)cc1`, the NF-kB reporter in assay [1] (setting [4]) stood at 0.841 ± 0.062; in assay [1] (agonist: LPS 0.1 ug/mL), 0.886 ± 0.079; in assay [1] (agonist: MPLA […]), 0.988 ± 0.026. The values for the IRF reporter in assay [2] (agonist: 3'3'-cGAMP 10 ug/mL), in assay [2] (agonist: LPS 0.1 ug/mL) and in assay [2] (agonist: MPLA […]) were 0.849 ± 0.031, 0.946 ± 0.1 and 0.963 ± 0.14, respectively. In assay [3], the viability score was 0.996 (active).
In the case of `Cl.c1ccc(CC2=NCCN2)cc1`, the NF-kB reporter in assay [1] (setting [4]) is 0.999 ± 0.14; in assay [1] (agonist: LPS 0.1 ug/mL), 1.08 ± 0.17; in assay [1] (agonist: MPLA […]), 0.923 ± 0.051. The IRF reporter is 0.887 ± 0.027 in assay [2] (agonist: 3'3'-cGAMP 10 ug/mL), 1.17 ± 0.22 in assay [2] (agonist: LPS 0.1 ug/mL) and 1.13 ± 0.1 in assay [2] (agonist: MPLA […]). Further, the viability score in assay [3] was 0.993 (active).
On to `Cc1cn([C@H]2C=C[C@@H](CO)O2)c(=O)[nH]c1=O` [Prestw-1279], for which the figures for the NF-kB reporter in assay [1] (setting [4]), in assay [1] (agonist: LPS 0.1 ug/mL) and in assay [1] (agonist: MPLA […]) were 1.13 ± 0.11, 1.05 ± 0.13 and 0.957 ± 0.077, respectively. Further, the IRF reporter in assay [2] (agonist: 3'3'-cGAMP 10 ug/mL) was determined as 0.969 ± 0.074; in assay [2] (agonist: LPS 0.1 ug/mL), 0.94 ± 0.092; in assay [2] (agonist: MPLA […]) it was 0.877 ± 0.13. Moreover, the viability score in assay [3] is 0.998 (active).
Regarding `COc1cccc2c1C(=O)c1c(O)c3c(c(O)c1C2=O)C[C@@](O)(C(=O)CO)C[C@@H]3O[C@H]1C[C@H](N)[C@H](O)[C@H](C)O1` [Prestw-438], the results for the NF-kB reporter in assay [1] (setting [4]), in assay [1] (agonist: LPS 0.1 ug/mL) and in assay [1] (agonist: MPLA […]) were 0.123 ± 0.007, 0.0747 ± 0.019 and 0.112 ± 0.0071, respectively. Also, the IRF reporter in assay [2] (agonist: 3'3'-cGAMP 10 ug/mL) is 0.03 ± 0.0031; in assay [2] (agonist: LPS 0.1 ug/mL), 0.0425 ± 0.0034; in assay [2] (agonist: MPLA […]), 0.0335 ± 0.0064. The viability score in assay [3] is 0.114 (inactive).
For the compound `Cc1c(Cl)cccc1Nc1ccccc1C(=O)O`, the NF-kB reporter was 1.16 ± 0.17 in assay [1] (setting [4]), 1.14 ± 0.3 in assay [1] (agonist: LPS 0.1 ug/mL) and 0.887 ± 0.052 in assay [1] (agonist: MPLA […]). Moreover, the IRF reporter worked out at 0.938 ± 0.043 in assay [2] (agonist: 3'3'-cGAMP 10 ug/mL), 1.34 ± 0.26 in assay [2] (agonist: LPS 0.1 ug/mL) and 1.13 ± 0.28 in assay [2] (agonist: MPLA […]). For the same compound, in assay [3], the viability score was 1 (active).
Consider `Brc1ccc2ncnc(Nc3ccccc3)c2c1`, for which the NF-kB reporter amounted to 1.03 ± 0.12 in assay [1] (setting [4]), 1.25 ± 0.097 in assay [1] (agonist: LPS 0.1 ug/mL) and 1.04 ± 0.029 in assay [1] (agonist: MPLA […]). Moreover, the IRF reporter in assay [2] (agonist: 3'3'-cGAMP 10 ug/mL) was determined as 0.357 ± 0.021; in assay [2] (agonist: LPS 0.1 ug/mL) it was 0.629 ± 0.039; in assay [2] (agonist: MPLA […]), 0.731 ± 0.08. The viability score in assay [3] was 1 (active).
On to `COc1ccccc1N1CCN(CC(O)COc2cccc3ccccc23)CC1` (stereo unspecified), for which the NF-kB reporter in assay [1] (setting [4]) is 0.878 ± 0.22; in assay [1] (agonist: LPS 0.1 ug/mL), 1.21 ± 0.2; in assay [1] (agonist: MPLA […]), 0.711 ± 0.04. In addition, the IRF reporter worked out at 0.719 ± 0.026 in assay [2] (agonist: 3'3'-cGAMP 10 ug/mL), 1.6 ± 0.14 in assay [2] (agonist: LPS 0.1 ug/mL) and 1.35 ± 0.13 in assay [2] (agonist: MPLA […]). In assay [3], the viability score was 0.967 (active).
In the case of `CCOC(=O)C(Oc1ccc2c(c1)oc(=O)c1cc(OC)ccc12)c1ccccc1` (stereo unspecified), the NF-kB reporter turned out to be 1.04 ± 0.062 in assay [1] (setting [4]), 0.998 ± 0.13 in assay [1] (agonist: LPS 0.1 ug/mL) and 0.929 ± 0.025 in assay [1] (agonist: MPLA […]). Moreover, the IRF reporter in assay [2] (agonist: 3'3'-cGAMP 10 ug/mL) was determined as 0.977 ± 0.04; in assay [2] (agonist: LPS 0.1 ug/mL) it was 1.02 ± 0.089; in assay [2] (agonist: MPLA […]), 1.11 ± 0.21. Besides, the viability score in assay [3] was 1 (active).
`CCCCCCCCCCC[C@@H](C[C@@H]1OC(=O)[C@H]1CCCCCC)OC(=O)[C@H](CC(C)C)NC=O`: the NF-kB reporter is 1.1 ± 0.083 in assay [1] (setting [4]), 0.92 ± 0.058 in assay [1] (agonist: LPS 0.1 ug/mL) and 1.02 ± 0.044 in assay [1] (agonist: MPLA […]). Besides, the values for the IRF reporter in assay [2] (agonist: 3'3'-cGAMP 10 ug/mL), in assay [2] (agonist: LPS 0.1 ug/mL) and in assay [2] (agonist: MPLA […]) were 1.04 ± 0.23, 0.927 ± 0.048 and 0.923 ± 0.12, respectively. The viability score in assay [3] was 1 (active).
In the case of `O=C(NCCN1CCN(c2ccc(Cl)cc2)CC1)c1ccncc1`, the NF-kB reporter in assay [1] (setting [4]) came to 0.974 ± 0.076; in assay [1] (agonist: LPS 0.1 ug/mL) it was 0.99 ± 0.076; in assay [1] (agonist: MPLA […]) it was 1.01 ± 0.027. Besides, the results for the IRF reporter in assay [2] (agonist: 3'3'-cGAMP 10 ug/mL), in assay [2] (agonist: LPS 0.1 ug/mL) and in assay [2] (agonist: MPLA […]) were 1.01 ± 0.053, 1.02 ± 0.081 and 0.986 ± 0.097, respectively. Further, the viability score in assay [3] is 0.998 (active).
`CCCCCCc1cc2cc(-c3nc(-c4ccc(Oc5ccccc5)cc4)cs3)c(=O)oc2cc1O`: the values for the NF-kB reporter in assay [1] (setting [4]), in assay [1] (agonist: LPS 0.1 ug/mL) and in assay [1] (agonist: MPLA […]) were 0.962 ± 0.096, 1.04 ± 0.085 and 0.946 ± 0.068, respectively. Also, the values for the IRF reporter in assay [2] (agonist: 3'3'-cGAMP 10 ug/mL), in assay [2] (agonist: LPS 0.1 ug/mL) and in assay [2] (agonist: MPLA […]) were 0.873 ± 0.024, 1.42 ± 0.22 and 1.12 ± 0.29, respectively. The viability score in assay [3] was 1.01 (active).
As to `O=C(O)c1ccccc1O`, the NF-kB reporter is 1.03 ± 0.23 in assay [1] (setting [4]), 1.04 ± 0.18 in assay [1] (agonist: LPS 0.1 ug/mL) and 0.923 ± 0.052 in assay [1] (agonist: MPLA […]). In addition, the values for the IRF reporter in assay [2] (agonist: 3'3'-cGAMP 10 ug/mL), in assay [2] (agonist: LPS 0.1 ug/mL) and in assay [2] (agonist: MPLA […]) were 0.925 ± 0.03, 1.34 ± 0.12 and 1.23 ± 0.094, respectively. Also, in assay [3], the viability score is 0.995 (active).
On to `C[C@@H](O[C@H]1OCCN(Cc2nc(=O)[nH][nH]2)[C@H]1c1ccc(F)cc1)c1cc(C(F)(F)F)cc(C(F)(F)F)c1` [Prestw-1600], for which the NF-kB reporter in assay [1] (setting [4]) was found to be 0.345 ± 0.022; in assay [1] (agonist: LPS 0.1 ug/mL), 0.516 ± 0.058; in assay [1] (agonist: MPLA […]) it was 0.333 ± 0.023. Further, the IRF reporter came to 1.64 ± 0.067 in assay [2] (agonist: 3'3'-cGAMP 10 ug/mL), 1.23 ± 0.078 in assay [2] (agonist: LPS 0.1 ug/mL) and 0.969 ± 0.13 in assay [2] (agonist: MPLA […]). Further, the viability score in assay [3] was 0.264 (inactive).
